Assay [1] concerns the target T1, Mitogen-activated protein kinase kinase kinase 7 (Homo sapiens) (UniProt O43318).
T1 sequence (whole entry): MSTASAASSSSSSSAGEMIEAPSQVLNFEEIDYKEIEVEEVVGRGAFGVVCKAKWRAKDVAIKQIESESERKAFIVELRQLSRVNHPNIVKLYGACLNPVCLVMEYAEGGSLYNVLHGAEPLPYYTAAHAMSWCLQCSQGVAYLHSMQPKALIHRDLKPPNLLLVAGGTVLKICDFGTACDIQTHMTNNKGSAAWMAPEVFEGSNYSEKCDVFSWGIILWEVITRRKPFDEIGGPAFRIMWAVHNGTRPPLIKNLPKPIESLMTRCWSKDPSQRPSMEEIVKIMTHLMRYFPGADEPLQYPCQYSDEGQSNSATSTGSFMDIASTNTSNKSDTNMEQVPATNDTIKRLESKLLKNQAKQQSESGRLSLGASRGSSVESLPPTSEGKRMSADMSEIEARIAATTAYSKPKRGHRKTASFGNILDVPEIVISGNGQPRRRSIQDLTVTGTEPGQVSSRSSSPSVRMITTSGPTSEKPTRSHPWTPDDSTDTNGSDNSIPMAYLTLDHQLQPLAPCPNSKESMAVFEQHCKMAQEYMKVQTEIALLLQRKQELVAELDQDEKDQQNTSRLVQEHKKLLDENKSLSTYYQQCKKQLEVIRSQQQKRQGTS
As to conditions: at 1 µM.

The target in assay [2] is T1, Mitogen-activated protein kinase kinase kinase 7 (Homo sapiens). As to conditions: at 10 µM.
The target in assay [3] is Insulin receptor (Homo sapiens) (UniProt P06213). Conditions: at 1 µM.
Insulin receptor (Homo sapiens), sequence (P06213 28-758 limits assumed): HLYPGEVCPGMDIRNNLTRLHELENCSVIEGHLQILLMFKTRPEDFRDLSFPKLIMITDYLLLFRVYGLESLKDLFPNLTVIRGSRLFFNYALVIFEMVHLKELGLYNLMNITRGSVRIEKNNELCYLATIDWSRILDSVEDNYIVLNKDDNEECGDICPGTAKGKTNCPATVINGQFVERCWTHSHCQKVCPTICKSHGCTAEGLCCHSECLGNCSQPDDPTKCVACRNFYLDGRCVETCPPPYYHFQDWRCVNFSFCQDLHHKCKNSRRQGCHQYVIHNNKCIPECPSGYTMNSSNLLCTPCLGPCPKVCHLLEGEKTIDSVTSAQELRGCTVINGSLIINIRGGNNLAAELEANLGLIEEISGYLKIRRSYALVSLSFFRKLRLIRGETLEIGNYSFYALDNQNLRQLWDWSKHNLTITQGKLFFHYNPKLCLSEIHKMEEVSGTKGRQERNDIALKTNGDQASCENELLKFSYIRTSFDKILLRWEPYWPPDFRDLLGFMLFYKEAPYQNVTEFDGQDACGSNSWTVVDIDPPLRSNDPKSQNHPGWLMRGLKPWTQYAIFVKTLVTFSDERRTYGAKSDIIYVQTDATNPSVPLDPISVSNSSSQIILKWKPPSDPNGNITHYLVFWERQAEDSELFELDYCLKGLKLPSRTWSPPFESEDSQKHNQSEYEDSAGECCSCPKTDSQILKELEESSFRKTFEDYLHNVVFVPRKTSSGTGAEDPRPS
Insulin receptor (Homo sapiens), sequence (P06213 763-1382 limits assumed): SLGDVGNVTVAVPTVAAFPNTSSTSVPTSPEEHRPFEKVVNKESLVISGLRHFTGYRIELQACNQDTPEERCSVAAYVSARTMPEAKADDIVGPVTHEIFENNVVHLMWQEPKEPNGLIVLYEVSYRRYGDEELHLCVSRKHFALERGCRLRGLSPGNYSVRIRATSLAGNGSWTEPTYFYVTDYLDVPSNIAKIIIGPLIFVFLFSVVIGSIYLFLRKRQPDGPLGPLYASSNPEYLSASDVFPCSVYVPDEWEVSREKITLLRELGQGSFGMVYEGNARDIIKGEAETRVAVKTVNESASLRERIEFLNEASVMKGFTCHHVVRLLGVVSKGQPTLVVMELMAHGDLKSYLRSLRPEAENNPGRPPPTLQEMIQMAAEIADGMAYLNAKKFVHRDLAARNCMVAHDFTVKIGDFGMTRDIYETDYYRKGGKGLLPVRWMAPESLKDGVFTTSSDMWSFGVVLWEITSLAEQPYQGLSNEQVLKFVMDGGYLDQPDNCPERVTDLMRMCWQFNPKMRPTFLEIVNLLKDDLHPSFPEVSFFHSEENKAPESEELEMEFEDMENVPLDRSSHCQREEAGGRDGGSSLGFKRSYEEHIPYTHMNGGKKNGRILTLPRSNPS
The target of assay [4] is T2, Serine/threonine-protein kinase TAO1 (Homo sapiens) (UniProt Q7L7X3).
T2 sequence (whole entry): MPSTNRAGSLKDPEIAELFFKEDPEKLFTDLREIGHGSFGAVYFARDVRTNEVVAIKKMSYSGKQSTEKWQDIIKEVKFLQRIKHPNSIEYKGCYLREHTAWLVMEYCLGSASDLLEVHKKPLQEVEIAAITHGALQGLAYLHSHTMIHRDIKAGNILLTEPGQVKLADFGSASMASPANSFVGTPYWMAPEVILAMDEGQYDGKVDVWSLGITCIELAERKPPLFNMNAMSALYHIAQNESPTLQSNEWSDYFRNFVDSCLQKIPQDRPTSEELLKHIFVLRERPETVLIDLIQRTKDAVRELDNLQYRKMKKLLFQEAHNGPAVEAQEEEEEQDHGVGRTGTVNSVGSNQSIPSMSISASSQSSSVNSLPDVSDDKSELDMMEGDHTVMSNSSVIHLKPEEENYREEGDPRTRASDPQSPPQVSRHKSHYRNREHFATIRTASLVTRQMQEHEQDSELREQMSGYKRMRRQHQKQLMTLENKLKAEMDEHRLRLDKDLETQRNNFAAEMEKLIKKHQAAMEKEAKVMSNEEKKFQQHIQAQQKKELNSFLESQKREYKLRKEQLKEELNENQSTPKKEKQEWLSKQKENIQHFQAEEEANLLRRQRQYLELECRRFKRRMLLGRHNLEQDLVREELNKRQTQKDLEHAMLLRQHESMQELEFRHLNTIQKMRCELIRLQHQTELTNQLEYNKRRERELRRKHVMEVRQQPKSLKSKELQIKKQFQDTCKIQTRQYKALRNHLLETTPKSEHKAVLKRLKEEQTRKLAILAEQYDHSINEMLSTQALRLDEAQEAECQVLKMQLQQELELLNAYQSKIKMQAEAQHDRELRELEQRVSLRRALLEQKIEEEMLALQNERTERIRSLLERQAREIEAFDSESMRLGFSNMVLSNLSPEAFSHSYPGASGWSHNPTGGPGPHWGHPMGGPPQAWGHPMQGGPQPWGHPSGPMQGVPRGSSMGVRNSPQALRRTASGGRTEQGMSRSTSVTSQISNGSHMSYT
As to conditions: at 1 µM.

For assay [5], the target named is T2, Serine/threonine-protein kinase TAO1 (Homo sapiens). Conditions: at 10 µM.
In assay [6] the target is T3, Serine/threonine-protein kinase TAO2 (Homo sapiens) (UniProt Q9UL54).
T3 sequence (whole entry): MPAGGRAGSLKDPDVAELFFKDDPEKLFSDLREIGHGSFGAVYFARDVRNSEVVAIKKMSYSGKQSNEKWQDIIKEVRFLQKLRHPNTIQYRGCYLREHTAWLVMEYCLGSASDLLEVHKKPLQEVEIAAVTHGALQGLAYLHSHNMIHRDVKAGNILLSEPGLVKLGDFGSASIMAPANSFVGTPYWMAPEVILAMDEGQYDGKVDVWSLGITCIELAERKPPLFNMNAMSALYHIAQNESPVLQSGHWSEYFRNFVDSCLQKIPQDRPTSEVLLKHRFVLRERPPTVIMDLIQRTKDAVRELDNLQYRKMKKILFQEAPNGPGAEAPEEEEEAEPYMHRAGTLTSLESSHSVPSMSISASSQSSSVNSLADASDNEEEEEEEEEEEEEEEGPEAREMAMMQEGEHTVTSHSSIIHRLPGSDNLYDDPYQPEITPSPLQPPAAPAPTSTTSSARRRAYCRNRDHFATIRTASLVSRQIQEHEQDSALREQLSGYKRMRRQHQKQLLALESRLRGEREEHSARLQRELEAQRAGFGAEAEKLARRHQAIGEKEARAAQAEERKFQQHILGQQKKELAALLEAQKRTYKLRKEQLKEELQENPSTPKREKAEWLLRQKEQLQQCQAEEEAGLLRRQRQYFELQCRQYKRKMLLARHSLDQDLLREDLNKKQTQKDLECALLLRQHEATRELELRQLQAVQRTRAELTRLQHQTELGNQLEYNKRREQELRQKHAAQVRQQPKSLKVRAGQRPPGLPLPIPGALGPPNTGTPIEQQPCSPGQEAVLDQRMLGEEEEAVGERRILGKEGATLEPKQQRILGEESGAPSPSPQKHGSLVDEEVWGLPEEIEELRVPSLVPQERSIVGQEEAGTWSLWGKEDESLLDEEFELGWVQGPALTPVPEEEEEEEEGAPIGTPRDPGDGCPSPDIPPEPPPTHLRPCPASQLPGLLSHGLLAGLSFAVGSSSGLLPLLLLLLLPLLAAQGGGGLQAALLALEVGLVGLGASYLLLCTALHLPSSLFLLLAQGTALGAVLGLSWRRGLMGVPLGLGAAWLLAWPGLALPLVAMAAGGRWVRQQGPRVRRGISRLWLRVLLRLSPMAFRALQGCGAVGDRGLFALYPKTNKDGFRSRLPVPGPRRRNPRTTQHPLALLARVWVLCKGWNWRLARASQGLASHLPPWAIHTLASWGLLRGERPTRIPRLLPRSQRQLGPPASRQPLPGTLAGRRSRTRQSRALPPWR
As to conditions: at 1 µM.

Assay [7] has as its target T3, Serine/threonine-protein kinase TAO2 (Homo sapiens). Conditions: at 10 µM.
Assay [8] deals with T4, Serine/threonine-protein kinase TAO3 (Homo sapiens) (UniProt Q9H2K8).
T4 sequence (whole entry): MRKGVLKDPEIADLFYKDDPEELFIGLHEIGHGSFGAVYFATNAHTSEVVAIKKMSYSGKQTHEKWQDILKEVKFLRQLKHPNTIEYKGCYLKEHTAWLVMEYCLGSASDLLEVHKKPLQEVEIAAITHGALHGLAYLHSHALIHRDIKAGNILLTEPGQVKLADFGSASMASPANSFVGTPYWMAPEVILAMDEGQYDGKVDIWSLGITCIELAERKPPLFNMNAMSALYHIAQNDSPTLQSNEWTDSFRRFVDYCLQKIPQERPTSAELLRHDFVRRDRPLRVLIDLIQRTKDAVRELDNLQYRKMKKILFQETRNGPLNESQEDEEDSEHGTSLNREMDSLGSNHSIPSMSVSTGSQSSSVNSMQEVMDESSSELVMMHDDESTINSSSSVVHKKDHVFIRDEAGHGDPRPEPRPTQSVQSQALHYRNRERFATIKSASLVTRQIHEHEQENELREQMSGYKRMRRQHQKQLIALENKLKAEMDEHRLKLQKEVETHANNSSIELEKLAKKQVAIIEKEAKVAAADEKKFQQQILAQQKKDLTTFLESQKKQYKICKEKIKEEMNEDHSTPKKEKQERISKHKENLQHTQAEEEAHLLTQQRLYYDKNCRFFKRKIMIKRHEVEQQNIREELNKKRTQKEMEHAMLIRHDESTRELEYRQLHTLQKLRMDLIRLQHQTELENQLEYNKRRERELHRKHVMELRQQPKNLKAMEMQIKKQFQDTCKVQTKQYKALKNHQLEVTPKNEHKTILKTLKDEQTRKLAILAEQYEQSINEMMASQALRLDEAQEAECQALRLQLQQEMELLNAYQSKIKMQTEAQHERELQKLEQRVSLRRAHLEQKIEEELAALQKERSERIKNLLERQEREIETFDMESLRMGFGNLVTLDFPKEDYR
As to conditions: at 1 µM.

Assay [9] has as its target T4, Serine/threonine-protein kinase TAO3 (Homo sapiens). As to conditions: at 10 µM.
Assay [10] concerns the target T5, Serine/threonine-protein kinase TBK1 (Homo sapiens) (UniProt Q9UHD2).
T5 sequence (whole entry): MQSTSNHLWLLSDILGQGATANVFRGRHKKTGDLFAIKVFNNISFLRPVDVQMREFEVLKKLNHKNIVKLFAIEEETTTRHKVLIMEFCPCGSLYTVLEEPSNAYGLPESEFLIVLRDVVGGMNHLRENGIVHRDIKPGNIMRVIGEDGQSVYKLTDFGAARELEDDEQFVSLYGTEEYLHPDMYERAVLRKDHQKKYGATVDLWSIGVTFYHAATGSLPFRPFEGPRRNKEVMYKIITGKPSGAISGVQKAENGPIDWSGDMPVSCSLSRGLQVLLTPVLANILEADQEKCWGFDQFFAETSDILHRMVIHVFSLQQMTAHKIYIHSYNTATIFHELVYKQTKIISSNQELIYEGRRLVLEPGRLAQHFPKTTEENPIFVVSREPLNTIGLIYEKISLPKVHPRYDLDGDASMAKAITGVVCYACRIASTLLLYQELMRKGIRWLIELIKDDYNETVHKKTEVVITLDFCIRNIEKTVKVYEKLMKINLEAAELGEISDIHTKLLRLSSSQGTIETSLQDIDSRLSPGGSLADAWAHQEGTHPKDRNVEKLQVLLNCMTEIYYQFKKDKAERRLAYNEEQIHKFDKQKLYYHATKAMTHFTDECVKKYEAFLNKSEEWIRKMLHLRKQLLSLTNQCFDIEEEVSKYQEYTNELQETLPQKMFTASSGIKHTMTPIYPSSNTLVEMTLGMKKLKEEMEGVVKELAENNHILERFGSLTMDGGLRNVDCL
As to conditions: at 1 µM.

Assay [11] deals with T5, Serine/threonine-protein kinase TBK1 (Homo sapiens). As to conditions: at 10 µM.
Assay [12] addresses T6, TGF-beta receptor type-1 (Homo sapiens) (UniProt P36897).
T6 sequence (whole entry): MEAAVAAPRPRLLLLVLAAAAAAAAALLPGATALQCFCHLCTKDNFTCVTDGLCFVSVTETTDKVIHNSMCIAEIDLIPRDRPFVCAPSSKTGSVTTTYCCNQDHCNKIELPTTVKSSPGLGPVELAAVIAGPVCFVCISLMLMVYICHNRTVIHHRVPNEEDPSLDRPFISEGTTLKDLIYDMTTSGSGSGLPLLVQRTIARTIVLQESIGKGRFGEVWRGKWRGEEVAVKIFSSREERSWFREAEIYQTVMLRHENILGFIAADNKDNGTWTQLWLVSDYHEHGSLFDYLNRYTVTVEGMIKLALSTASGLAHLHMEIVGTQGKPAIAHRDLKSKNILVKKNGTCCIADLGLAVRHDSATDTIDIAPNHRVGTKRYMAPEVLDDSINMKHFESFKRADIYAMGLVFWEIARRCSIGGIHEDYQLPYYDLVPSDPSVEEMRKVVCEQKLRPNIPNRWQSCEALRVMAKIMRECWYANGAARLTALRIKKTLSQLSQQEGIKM
As to conditions: at 1 µM.

Assay [13] deals with T6, TGF-beta receptor type-1 (Homo sapiens). As to conditions: at 10 µM.
For assay [14], the target named is Insulin-like growth factor 1 receptor (Homo sapiens) (UniProt P08069). As to conditions: at 1 µM.
Insulin-like growth factor 1 receptor (Homo sapiens), sequence (P08069 31-736 limits assumed): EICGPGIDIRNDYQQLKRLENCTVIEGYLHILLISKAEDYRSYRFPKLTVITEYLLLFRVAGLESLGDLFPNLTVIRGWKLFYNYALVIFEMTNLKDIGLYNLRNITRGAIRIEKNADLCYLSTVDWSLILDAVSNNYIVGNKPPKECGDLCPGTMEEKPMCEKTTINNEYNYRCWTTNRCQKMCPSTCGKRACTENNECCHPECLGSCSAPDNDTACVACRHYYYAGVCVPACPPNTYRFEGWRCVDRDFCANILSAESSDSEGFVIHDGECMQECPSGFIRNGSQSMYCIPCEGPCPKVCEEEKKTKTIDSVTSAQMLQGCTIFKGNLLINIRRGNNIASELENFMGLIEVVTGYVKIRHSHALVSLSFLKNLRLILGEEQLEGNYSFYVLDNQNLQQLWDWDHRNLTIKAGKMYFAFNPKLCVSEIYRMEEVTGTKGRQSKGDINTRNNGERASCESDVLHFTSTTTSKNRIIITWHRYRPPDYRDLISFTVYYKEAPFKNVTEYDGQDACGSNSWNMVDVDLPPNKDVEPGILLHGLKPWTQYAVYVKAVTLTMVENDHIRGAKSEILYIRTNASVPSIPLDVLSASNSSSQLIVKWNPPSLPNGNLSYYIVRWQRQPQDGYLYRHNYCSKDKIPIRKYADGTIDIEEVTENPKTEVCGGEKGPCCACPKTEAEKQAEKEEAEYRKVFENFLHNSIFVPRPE
Insulin-like growth factor 1 receptor (Homo sapiens), sequence (P08069 741-1367 limits assumed): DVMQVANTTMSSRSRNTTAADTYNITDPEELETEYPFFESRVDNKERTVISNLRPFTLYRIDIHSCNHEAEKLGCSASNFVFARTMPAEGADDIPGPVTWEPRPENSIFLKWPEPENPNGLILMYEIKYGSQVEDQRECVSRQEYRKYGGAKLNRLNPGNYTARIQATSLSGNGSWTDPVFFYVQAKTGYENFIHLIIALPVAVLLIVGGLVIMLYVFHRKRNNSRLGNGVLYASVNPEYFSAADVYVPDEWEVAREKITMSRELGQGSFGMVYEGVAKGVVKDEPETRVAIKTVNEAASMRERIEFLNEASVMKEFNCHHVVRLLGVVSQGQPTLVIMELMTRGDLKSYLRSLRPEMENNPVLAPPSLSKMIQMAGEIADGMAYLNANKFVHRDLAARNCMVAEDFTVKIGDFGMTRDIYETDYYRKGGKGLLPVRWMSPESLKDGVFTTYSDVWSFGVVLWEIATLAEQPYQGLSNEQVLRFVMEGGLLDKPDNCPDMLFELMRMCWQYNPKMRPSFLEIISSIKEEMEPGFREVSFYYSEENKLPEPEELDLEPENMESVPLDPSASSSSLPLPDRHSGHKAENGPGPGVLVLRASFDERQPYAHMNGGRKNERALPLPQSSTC
Assay [15] has the same target. Conditions: at 10 µM.
Assay [16] addresses T7, Inhibitor of nuclear factor kappa-B kinase subunit alpha (Homo sapiens) (UniProt O15111).
T7 sequence (whole entry): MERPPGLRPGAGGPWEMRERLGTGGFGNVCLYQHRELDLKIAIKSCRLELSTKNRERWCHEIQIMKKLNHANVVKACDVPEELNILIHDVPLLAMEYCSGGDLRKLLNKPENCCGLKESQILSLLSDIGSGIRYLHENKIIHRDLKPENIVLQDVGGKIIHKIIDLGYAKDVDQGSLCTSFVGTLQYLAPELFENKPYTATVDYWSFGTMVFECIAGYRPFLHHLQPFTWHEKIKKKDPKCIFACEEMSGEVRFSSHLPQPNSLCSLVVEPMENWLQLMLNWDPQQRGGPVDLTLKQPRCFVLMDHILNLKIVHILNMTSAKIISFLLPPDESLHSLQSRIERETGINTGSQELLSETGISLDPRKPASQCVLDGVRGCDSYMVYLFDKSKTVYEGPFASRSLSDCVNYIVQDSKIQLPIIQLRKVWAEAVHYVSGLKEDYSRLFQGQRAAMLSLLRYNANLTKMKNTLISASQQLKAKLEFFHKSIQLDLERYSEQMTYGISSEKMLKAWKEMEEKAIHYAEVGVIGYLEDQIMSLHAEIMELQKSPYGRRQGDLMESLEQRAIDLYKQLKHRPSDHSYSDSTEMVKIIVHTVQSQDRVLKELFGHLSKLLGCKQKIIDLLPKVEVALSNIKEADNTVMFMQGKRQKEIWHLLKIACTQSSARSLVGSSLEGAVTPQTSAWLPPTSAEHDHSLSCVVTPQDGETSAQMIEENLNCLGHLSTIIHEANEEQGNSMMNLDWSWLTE
As to conditions: at 1 µM.

The target in assay [17] is T7, Inhibitor of nuclear factor kappa-B kinase subunit alpha (Homo sapiens). Conditions: at 10 µM.

Take `CN([C@@H](Cc1ccc(OS(=O)(=O)c2cccc3cnccc23)cc1)C(=O)N1CCN(c2ccccc2)CC1)S(=O)(=O)c1cccc2cnccc12`: the results for the residual activity in [1], in [2] and in assay [3] were 99%, 98% and 134%, respectively.
Regarding `O=C(NC(NC(=S)Nc1ccc(F)c([N+](=O)[O-])c1)C(Cl)(Cl)Cl)C(c1ccccc1)c1ccccc1` (stereo not drawn), the residual activity was found to be 92% in assay [2]; 93% in assay [4]; 83% in assay [5]; 91% in assay [6]; 92% in assay [7]; 96% in [8]. The residual activity in [9] is 90%; in assay [10], 96%; in assay [11], 74%; in [12], 98%; in assay [13], 87%; in assay [14], 85%. Moreover, the results for the residual activity in [15], in assay [16] and in assay [17] were 85%, 90% and 100%, respectively.

The values above are taken from ChEMBL document CHEMBL2218924, “A broad activity screen in support of a chemogenomic map for kinase signalling research and drug discovery” (Biochem J, 2013).
